Assay results: PubChem BioAssay AID1159580 (chemical genetic matrix, 2015)
Hit rate of the full screen: of about 5,500 compounds, about 2,000 (36%) were called active. Another 18% or so got no clear call; they are omitted. Cut-off read from the data, not from the text of the source: active = normalized growth mostly below about 0.91 (no sharp cut-off); inconclusive = no clear call, values can overlap the other calls; inactive = mostly above about 0.92. Some of the results follow.

Assay: chemical genetic growth profiling, strain panel (AID 1159580);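 note: tested at 20 µM; growth read once vehicle control cultures reached saturation at 30 °C; 1 = growth at the plate median or of vehicle wells; lower values mean less growth of the strain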
Conditions: growth OD

Measured: normalized growth

Clc1ccc(COC(Cn2ccnc2)c2ccc(Cl)cc2Cl)c(Cl)c1 (configuration not stated)
active: S. cerevisiae deletion strains, locus YJR075W, strain HOC1, active compounds read low 0.0654 | S. cerevisiae deletion strains, locus YKL009W, strain mrt4, active compounds read low 0.0991 | S. cerevisiae deletion strains, locus YKL068W, active compounds read low 0.0685 | S. cerevisiae deletion strains, locus YKL085W, strain MDH1 (second series), active compounds read low 0.0665 | S. cerevisiae deletion strains, locus YKL085W, strain MDH1, active compounds read low 0.0665 | S. cerevisiae deletion strains, locus YKL160W, strain elf1, active compounds read low 0.0826 | S. cerevisiae deletion strains, locus YKL190W, strain CNB1, active compounds read low 0.046 | S. cerevisiae deletion strains, locus YKR001C, strain vps1, active compounds read low 0.0634 | S. cerevisiae deletion strains, locus YKR026C, strain gcn3, active compounds read low 0.0698 | S. cerevisiae deletion strains, locus YKR091W, strain srl3, active compounds read low 0.0616 | S. cerevisiae deletion strains, locus YLL001W, strain dnm1, active compounds read low 0.0638 | S. cerevisiae deletion strains, locus YLL026W, active compounds read low 0.0593 | S. cerevisiae deletion strains, locus YLL041C, strain sdh2, active compounds read low 0.0595 | S. cerevisiae deletion strains, locus YLR027C, strain aat2, active compounds read low 0.0575 | S. cerevisiae deletion strains, locus YLR039C, strain RIC1, active compounds read low 0.0754 | S. cerevisiae deletion strains, locus YLR058C, strain SHM2, active compounds read low 0.0389 | S. cerevisiae deletion strains, locus YLR102C, strain apc9, active compounds read low 0.0667 | S. cerevisiae deletion strains, locus YLR113W, strain HOG1, active compounds read low 0.128 | S. cerevisiae deletion strains, locus YLR221C, strain rsa3, active compounds read low 0.0643 | S. cerevisiae deletion strains, locus YLR258W, strain gsy2, active compounds read low 0.0636 | S. cerevisiae deletion strains, locus YLR262C, strain YPT6 (second series), active compounds read low 0.0835 | S. cerevisiae deletion strains, locus YLR262C, strain YPT6, active compounds read low 0.0925 | S. cerevisiae deletion strains, locus YLR268W, strain sec22, active compounds read low 0.0664 | S. cerevisiae deletion strains, locus YLR320W, strain mms22, active compounds read low 0.087 | S. cerevisiae deletion strains, locus YLR330W, strain CHS5, active compounds read low 0.0522 | S. cerevisiae deletion strains, locus YLR342W, strain FKS1 (second series), active compounds read low 0.0607 | S. cerevisiae deletion strains, locus YLR342W, strain FKS1, active compounds read low 0.0655 | S. cerevisiae deletion strains, locus YLR357W, strain rsc2, active compounds read low 0.124 | S. cerevisiae deletion strains, locus YLR370C, strain arc18, active compounds read low 0.064 | S. cerevisiae deletion strains, locus YLR371W, strain rom2, active compounds read low 0.0643 | S. cerevisiae deletion strains, locus YLR384C, strain iki3, active compounds read low 0.0632 | S. cerevisiae deletion strains, locus YLR418C, strain cdc73, active compounds read low 0.104 | S. cerevisiae deletion strains, locus YML016C, strain PPZ1, active compounds read low 0.0516 | S. cerevisiae deletion strains, locus YML032C, strain rad52, active compounds read low 0.0665 | S. cerevisiae deletion strains, locus YML120C, strain ndi1, active compounds read low 0.0587 | S. cerevisiae deletion strains, locus YML124C, strain tub3, active compounds read low 0.058 | S. cerevisiae deletion strains, locus YMR058W, strain fet3, active compounds read low 0.0613 | S. cerevisiae deletion strains, locus YMR078C, strain ctf18, active compounds read low 0.0692 | S. cerevisiae deletion strains, locus YMR125W, strain sto1, active compounds read low 0.0759 | S. cerevisiae deletion strains, locus YMR129W, active compounds read low 0.0593 | S. cerevisiae deletion strains, locus YMR205C, strain PFK2, active compounds read low 0.0878 | S. cerevisiae deletion strains, locus YMR223W, strain ubp8, active compounds read low 0.0663 | S. cerevisiae deletion strains, locus YMR231W, strain pep5, active compounds read low 0.171 | S. cerevisiae deletion strains, locus YMR263W, strain SAP30, active compounds read low 0.062 | S. cerevisiae deletion strains, locus YMR307W, strain GAS1, active compounds read low 0.107 | S. cerevisiae deletion strains, locus YNL067W, strain RPL9B, active compounds read low 0.0502 | S. cerevisiae deletion strains, locus YNL071W, strain lat1, active compounds read low 0.0615 | S. cerevisiae deletion strains, locus YNL128W, strain TEP1, active compounds read low 0.0612 | S. cerevisiae deletion strains, locus YNL153C, strain GIM3, active compounds read low 0.0486 | S. cerevisiae deletion strains, locus YNL183C, strain NPR1, active compounds read low 0.00703 | S. cerevisiae deletion strains, locus YNL209W, strain ssb2, active compounds read low 0.0642 | S. cerevisiae deletion strains, locus YNL233W, strain BNI4, active compounds read low 0.0542 | S. cerevisiae deletion strains, locus YNL248C, strain rpa49, active compounds read low 0.0801 | S. cerevisiae deletion strains, locus YNL250W, strain rad50, active compounds read low 0.0712 | S. cerevisiae deletion strains, locus YNL271C, strain bni1, active compounds read low 0.0673 | S. cerevisiae deletion strains, locus YNL298W, strain CLA4, active compounds read low 0.0653 | S. cerevisiae deletion strains, locus YNL307C, strain MCK1, active compounds read low 0.0672 | S. cerevisiae deletion strains, locus YNL322C, strain KRE1 (second series), active compounds read low 0.0752 | S. cerevisiae deletion strains, locus YNL322C, strain KRE1, active compounds read low 0.0472 | S. cerevisiae deletion strains, locus YNR049C, strain mso1, active compounds read low 0.0611 | S. cerevisiae deletion strains, locus YNR052C, strain pop2, active compounds read low 0.0593 | S. cerevisiae deletion strains, locus YOL006C, strain TOP1, active compounds read low 0.0836 | S. cerevisiae deletion strains, locus YOL012C, strain htz1 0.185 | S. cerevisiae deletion strains, locus YOL147C, strain pex11, active compounds read low 0.059 | S. cerevisiae deletion strains, locus YOR001W, strain rrp6, active compounds read low 0.0687 | S. cerevisiae deletion strains, locus YOR061W, strain CKA2, active compounds read low 0.0316 | S. cerevisiae deletion strains, locus YOR069W, strain VPS5, active compounds read low 0.052 | S. cerevisiae deletion strains, locus YOR070C, strain gyp1, active compounds read low 0.061 | S. cerevisiae deletion strains, locus YOR080W, strain dia2, active compounds read low 0.0651 | S. cerevisiae deletion strains, locus YOR083W, strain WHI5, active compounds read low 0.0643 | S. cerevisiae deletion strains, locus YOR106W, strain vam3, active compounds read low 0.0643 | S. cerevisiae deletion strains, locus YOR136W, strain idh2, active compounds read low 0.0723 | S. cerevisiae deletion strains, locus YOR144C, strain elg1, active compounds read low 0.0556 | S. cerevisiae deletion strains, locus YOR184W, strain ser1, active compounds read low 0.0771 | S. cerevisiae deletion strains, locus YOR231W, strain MKK1, active compounds read low 0.112 | S. cerevisiae deletion strains, locus YOR265W, strain rbl2, active compounds read low 0.0604 | S. cerevisiae deletion strains, locus YOR270C, strain vph1, active compounds read low 0.0973 | S. cerevisiae deletion strains, locus YOR290C, strain snf2, active compounds read low 0.0739 | S. cerevisiae deletion strains, locus YOR316C, strain cot1, active compounds read low 0.0648 | S. cerevisiae deletion strains, locus YPL051W, strain arl3, active compounds read low 0.0665 | S. cerevisiae deletion strains, locus YPL055C, strain LGE1, active compounds read low 0.0731 | S. cerevisiae deletion strains, locus YPL078C, strain atp4, active compounds read low 0.0694 | S. cerevisiae deletion strains, locus YPL106C, strain sse1, active compounds read low 0.128 | S. cerevisiae deletion strains, locus YPL240C, strain hsp82, active compounds read low 0.0639 | S. cerevisiae deletion strains, locus YPL241C, strain CIN2, active compounds read low 0.0503 | S. cerevisiae deletion strains, locus YPL256C, strain CLN2, active compounds read low 0.129 | S. cerevisiae deletion strains, locus YPR119W, strain clb2, active compounds read low 0.0606 | S. cerevisiae deletion strains, locus YPR141C, strain kar3, active compounds read low 0.0743 | S. cerevisiae deletion strains, locus YPR163C, strain tif3, active compounds read low 0.079 | S. cerevisiae deletion strains, locus YPR167C, strain met16, active compounds read low 0.0606 | S. cerevisiae deletion strains, strain wtn01, active compounds read low 0.0603 | S. cerevisiae strains, strain wild type, active compounds read low 0.0493
